The results in this text go back to PubChem BioAssay (EPA / NIEHS).

Molecules are shown by their SMILES. Results filed as inconclusive are left out. Some compounds were tested as several samples or in several runs, with calls that do not always agree. Active and inactive are the calls of the source. The calls were made as follows: active = hit-call score of the fitted dose curve at least 0.9, where 1 is the maximum; inconclusive = response in the unintended direction; inactive = score below 0.9.

Chain of Cellular tumor antigen p53 (Homo sapiens) (P04637 whole entry, looked up, the tested form may be a part): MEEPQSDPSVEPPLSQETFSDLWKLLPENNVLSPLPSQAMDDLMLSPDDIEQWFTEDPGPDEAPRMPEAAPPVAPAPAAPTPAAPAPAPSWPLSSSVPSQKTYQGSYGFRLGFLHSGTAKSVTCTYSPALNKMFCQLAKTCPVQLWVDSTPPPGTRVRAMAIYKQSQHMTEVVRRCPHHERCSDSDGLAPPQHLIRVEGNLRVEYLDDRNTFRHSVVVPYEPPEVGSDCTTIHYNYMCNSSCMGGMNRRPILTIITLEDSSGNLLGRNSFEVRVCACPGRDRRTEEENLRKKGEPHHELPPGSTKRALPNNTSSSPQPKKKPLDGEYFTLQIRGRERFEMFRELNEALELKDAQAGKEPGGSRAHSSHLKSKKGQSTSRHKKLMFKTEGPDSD

This assay has as its target Cellular tumor antigen p53 (Homo sapiens) (UniProt P04637). Put plainly: TOX21_p53_BLA_p4_ratio: Tox21 HCT-116 p53 Agonism Beta-lactamase Assay, Ratio, Phase 4 (AID 2283601). An excerpt:
TOX21_p53_BLA_p4 is a cell-based, single-readout assay that uses HCT116, a human intestinal cell line, […] in a 1536-well plate.TOX21_p53_BLA_p4_ratio is an assay readout measuring reporter gene via receptor activity and designed using inducible reporter (beta lactamase induction) detected with GAL4 b-lactamase reporter gene. The signal is derived from the ratio of cleaved (ch2) to uncleaved (ch1)reporter gene substrate used as the measure of target activity.Data from the assay component TOX21_p53_BLA_p4_ratio was analyzed into 1 assay endpoint. This assay endpoint, TOX21_p53_BLA_p4_ratio, was analyzed in the positive analysis fitting direction relative to DMSO as the negative control and baseline of activity. Using a type of inducible reporter, gain-of-signal activity can be used to understand changes in the reporter gene as they relate to the gene TP53. Furthermore, this assay endpoint can be referred to as a primary readout, because this assay has produced multiple assay endpoints where this ratio serves a reporter gene function to understand target activity. To generalize the intended target to other relatable targets, this assay endpoint is annotated to the DNA binding intended target family, where the subfamily is tumor suppressor.
Thawing Method: Place 14 mL of pre-warmed thaw medium into a 15 mL of conical tub. Remove the vial of cells to be thawed from liquid nitrogen and thaw rapidly by placing at 37C in a water bath with gentle agitation for 1-2 minutes. Decontaminate the vial by wiping with 70% ethanol before opening in a biological safety cabinet. Transfer the vial contents drop-wise into 14 mL of thaw medium in a sterile 15-mL conical tub. Centrifuge cells at 900 rpm for 4 minutes and resuspend in thaw medium. Transfer contents to the T75 tissue culture flask containing Thaw Medium and place flask in a humidified 37C/5% CO2 incubator. Switch to growth medium at first passage.Propagation Method: Aspirate medium, rinse once in DPBS, add 0.25% Trypsin/EDTA and swirl to coat the cell evenly. Add an equal volume of Growth Medium to inactivate Trypsin after 2-3 minutes incubation at 37C. Centrifuge cells at 900 rpm for 4 minutes and resuspend in growth medium. Cell should be passage or fed at least twice a week.Assay Protocol: Harvest cells from culture in growth medium and resuspend in assay medium. 2.2 Dispense 4000 cells/5 uL/well into 1536-well black/clear bottom plates using a Multidrop dispenser. After the cells were incubated at 37C for 5 hours, 23 nL of compounds dissolved in DMSO were transferred to the assay plate by a PinTool resulting in a 217-fold dilution. Incubate the plates for 16 hours at 37C, 5% CO2. Add 1 uL of 6X LiveBLAzer FRET B/G (CCF4-AM) Substrate Mixture to each well using a BioRAPTR dispenser and incubate the plates at room temperature for 2 hours. Measure fluorescence intensity at 460 and 530 nm emission and 405 nm excitation by an Envision detector. Data is expressed as the ratio of 460nm/530nm emissions. Add 4 uL of Cell-titer Glo to each well using BioRAPTR and incubate the plates at room temperature for 2 hours. Measure fluorescence intensity by a VewLux plate reader.
On to `Cc1c(Cl)cccc1Nc1ncccc1C(=O)O`, for which the outcome was inactive.
On the same count and under the same terms, as for `CCCCCCCCCCCCCCCC(=O)OCC(COC(=O)CCCCCCCCCCCCCCC)OC(=O)CCCCCCCCCCCCCCC`, the entry is “inactive”.
On the same count and under the same terms, under `CC(O)CN(CCCN(C)C)CCCN(C)C` (stereo unspecified) stands “inactive”; under `COC(=O)C1=C(C)NC(C)=C(C(=O)OC)C1c1ccccc1[N+](=O)[O-]`, “inactive”; under `CNC[C@H](O)c1ccc(O)c(O)c1`, “inactive”.
On the same count and under the same terms, under `C=CC1=C(C(=O)O)N2C(=O)[C@@H](NC(=O)/C(=N\O)c3csc(N)n3)[C@H]2SC1` (stereo in doubt) stands “inactive”.
For `C[C@H](CS)C(=O)N1CCC[C@H]1C(=O)O`, the outcome was inactive.
Same read-out and setting: under `CCOC(=O)OC(C)OC1=C(C(=O)Nc2ccccn2)N(C)S(=O)(=O)c2ccccc21` (stereo unspecified) stands “inactive”.
Same read-out and setting: under `CC(C)=CCC/C(C)=C/CC/C(C)=C/CC/C=C(\C)CC/C=C(\C)CCC=C(C)C` stands “inactive”.
`CC[N+](C)(C)Cc1ccccc1Br`: the outcome was inactive.
Still for that read-out and setting: under `COc1ccc([C@@H]2Sc3ccccc3N(CCN(C)C)C(=O)[C@@H]2OC(C)=O)cc1` stands “inactive”.
Same read-out and setting: under `O=C(c1ccccc1)c1cccc(O)c1` stands “inactive”.
Same read-out and setting: as for `COC(=O)[C@@H](N)CS`, the entry is “inactive”.
Take `NCCc1cnc[nH]1`: the outcome was inactive.
On the same count and under the same terms, under `COc1ccc(C)cc1` stands “inactive”; under `CCC(CO)(CO)COCC(CC)(CO)CO`, “inactive”.
In the case of `CCCCCCC`, the result was inactive.
With `Nc1cnn([C@@H]2O[C@H](CO)[C@@H](O)[C@H]2O)c(=O)n1`, the AC50 – broadly, the concentration at which the activity in the assay is half-maximal – is 1.34 µM (active).
Still for that read-out and setting: under `CN1CCN(CCCN2c3ccccc3Sc3ccc(C(F)(F)F)cc32)CC1` stands 43.1 µM (active); under `CCCCCCCCCCCCCCCCOCCOCCOCCOCCOCCOCCOCCOCCOCCOCCOCCOCCOCCOCCOCCOCCOCCOCCOCCOCCO`, 43.5 µM (active).
`C[C@@H]1CCC[C@H](C)N1`: the outcome was inactive.
As for `CCC(C)=NO`, the result was inactive.
Consider `COc1ccc2cc3[n+](cc2c1OC)CCc1cc2c(cc1-3)OCO2`, for which the result was inactive and the AC50 is 53.1 µM (active).
As to `O=C(O)c1cc(O)c(O)c(O)c1`, the result was inactive.
As for `Cc1ccc(O)c2ncccc12`, the outcome was inactive.
The same measure, in the same setting: as for `CCN(CC)CCOc1ccc(Cc2ccccc2)cc1`, the entry is “inactive”.
Still for that read-out and setting: under `O=C(CS)Nc1ccccc1` stands “inactive”.
Take `CC(CN1CC(=O)NC(=O)C1)N1CC(=O)NC(=O)C1` (stereo unspecified): the AC50 is 8.89 µM (active).
Consider `CCCCC`, for which the outcome was inactive.
On to `O=C(O)CCCC/C=C(\c1ccccc1)c1cccnc1`, for which the result was inactive.
Still for that read-out and setting: as for `Cc1cc(C)cc(N)c1`, the entry is “inactive”.
Same read-out and setting: under `CC1(C)[C@H](C(=O)O)N2C(=O)C[C@H]2S1(=O)=O` stands “inactive”.
In the case of `CN(C)CCC=C1c2ccccc2CSc2ccccc21`, the AC50 was 16.6 µM (active).
As for `CC(=O)NO`, the result was inactive.
Same read-out and setting: under `CCOC(=O)O[C@]1(C(=O)OCCl)CC[C@H]2[C@@H]3CCC4=CC(=O)C=C[C@]4(C)[C@H]3[C@@H](O)C[C@@]21C` stands “inactive”; under `CC(O)[C@@H]1NC(=O)[C@H](Cc2ccccc2)NC(=O)[C@H](C(C)O)NC(=O)[C@H](CCCCN)NC(=O)[C@H](Cc2c[nH]c3ccccc23)NC(=O)[C@H](Cc2ccccc2)NC(=O)[C@H](Cc2ccccc2)NC(=O)[C@H](CC(N)=O)NC(=O)[C@H](CCCCN)NC(=O)[C@@H](NC(=O)CNC(=O)[C@H](C)N)CSSC[C@@H](C(=O)O)NC(=O)[C@H](CO)NC1=O` (stereo partly specified), “inactive”; under `Cc1cc(CC(=O)O)c(C)n1-c1ccc(Cl)cc1`, “inactive”.
On the same count and under the same terms, under `O=[N+]([O-])c1ccc(CCO)cc1` stands “inactive”.
Take `CC(=O)Oc1ccc(C(c2ccc(OC(C)=O)cc2)c2ccccn2)cc1`: the AC50 was 5.22 µM (active) and the outcome was inactive.
